Data as given in publication PMC4336329 (PLoS ONE, 2015).
The whole screen tested about 310,000 compounds, of which about 14,000 (4.5%) showed an effect of 50% or more. Effects have a minus sign here. For the sample, strong results were picked, then their nearest neighbours and some compounds at random.

target: human ether-à-go-go-related gene (hERG) potassium channel (human, UniProt Q12809); assay: primary screen, population patch clamp on CHO cells stably expressing hERG; higher = less effect of the substance
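Further: peak tail current of the secondary pulse compared with the same well before compound.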

human ether-à-go-go-related gene (hERG) potassium channel, sequence (Q12809 whole entry, looked up): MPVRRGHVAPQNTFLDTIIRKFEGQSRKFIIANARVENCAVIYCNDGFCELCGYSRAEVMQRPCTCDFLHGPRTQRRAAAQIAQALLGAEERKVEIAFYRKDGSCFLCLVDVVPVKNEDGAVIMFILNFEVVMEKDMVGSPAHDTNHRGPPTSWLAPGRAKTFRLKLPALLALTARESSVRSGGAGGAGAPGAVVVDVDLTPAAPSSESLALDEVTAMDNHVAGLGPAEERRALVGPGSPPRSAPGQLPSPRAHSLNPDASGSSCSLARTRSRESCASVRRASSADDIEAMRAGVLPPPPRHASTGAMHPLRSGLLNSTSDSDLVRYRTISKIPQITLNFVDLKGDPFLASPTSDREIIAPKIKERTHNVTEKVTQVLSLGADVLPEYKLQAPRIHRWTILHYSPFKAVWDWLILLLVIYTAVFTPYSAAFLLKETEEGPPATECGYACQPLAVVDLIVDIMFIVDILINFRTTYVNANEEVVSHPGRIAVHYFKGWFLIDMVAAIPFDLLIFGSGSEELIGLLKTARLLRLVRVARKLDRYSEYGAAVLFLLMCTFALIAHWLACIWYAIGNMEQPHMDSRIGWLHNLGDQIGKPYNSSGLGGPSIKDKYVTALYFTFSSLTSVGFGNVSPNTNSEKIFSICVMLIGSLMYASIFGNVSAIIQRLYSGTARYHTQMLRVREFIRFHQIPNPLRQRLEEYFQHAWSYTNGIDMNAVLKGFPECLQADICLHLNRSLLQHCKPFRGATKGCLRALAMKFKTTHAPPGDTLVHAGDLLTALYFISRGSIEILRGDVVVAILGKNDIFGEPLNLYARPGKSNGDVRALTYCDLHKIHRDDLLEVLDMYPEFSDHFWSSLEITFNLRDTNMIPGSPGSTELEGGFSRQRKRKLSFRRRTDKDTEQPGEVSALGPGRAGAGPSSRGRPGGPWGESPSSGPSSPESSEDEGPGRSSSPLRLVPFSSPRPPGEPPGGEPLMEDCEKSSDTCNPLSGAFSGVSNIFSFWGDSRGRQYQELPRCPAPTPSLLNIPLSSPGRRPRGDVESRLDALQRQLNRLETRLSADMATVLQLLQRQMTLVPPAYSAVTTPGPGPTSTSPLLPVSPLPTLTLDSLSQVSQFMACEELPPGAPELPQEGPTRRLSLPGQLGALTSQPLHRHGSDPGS

Compound | hERG current change (%, negative = inhibition) at 10uM [%]
NC(=O)c1ccc(NC(=O)c2cc(S(=O)(=O)N3CCCCC3)ccc2N2CCOCC2)cc1 | -13.9
Cc1ccccc1C(=O)c1cccn1CC(=O)NCCCN1CCc2ccccc2C1 | -78.6
CCO[C@H]1OC(C(=O)N2CCCCCCC2)=C[C@@H](c2ccc(C(F)(F)F)cc2)[C@@H]1CCCO | -50.5
O=C(CCC1CCCC1)NCCS(=O)(=O)N1CCN(c2ccccc2)CC1 | -12.9
C=CCN(CC=C)C(=O)C1CCN(Cc2ccc(OCc3ccccc3)cc2)CC1.O=C(O)C(=O)O | -68
Cc1ccc(NC(=O)CCc2nnc3ccc(NCc4ccco4)nn23)cc1F | -70.9
COc1ccccc1-c1cc(C(=O)NCCCN2CCOCC2)no1 | -28
COc1ccc(CNC(=O)CCn2c(=O)c3cccn3c3ccc(F)cc32)cc1 | -7.82
COc1ccc(-c2nc(-c3ccc(NC(=O)c4ccncc4)cc3)no2)cc1OC | 7.54
CCn1c2ccccc2c2cc(/C=N/n3c(C)nnc3C)ccc21 | -25
CCc1nnc(SCc2ccc(OC(C)C)cc2)n1N | 9.36
CC1CCCN(C(=O)Cc2cn(Cc3cccc(Cl)c3)c3ccccc23)C1 (centres unmarked) | -5.42
COCCNC(=O)CN1C2CCC1CC(O)(c1cccnc1)C2 (centres unmarked) | 0.682
O=C(COc1ccccc1)N1CCN(C/C=C/c2ccccc2)CC1 | -58.1
O=[N+]([O-])c1ccc(-c2c(O)c3ccccc3c3nc4ccccc4nc23)cc1 | 18
Cc1cc2oc(=O)cc(CN3CCOCC3)c2cc1O | -22.6
COCCn1nnnc1CN(CCc1ccc(OC)c(OC)c1)Cc1cc2ccc(C)cc2[nH]c1=O | -42.8
S=C(CN1CCCC1=S)N1CCOCC1 | 17.3
CCOC(=O)c1sc(N(Cc2ccccc2)C(=O)CN2C(=O)CN(C)C2=O)nc1C | -59
COCCn1c(N)c(N(Cc2ccccc2)C(=O)c2ccc3ccccc3c2)c(=O)[nH]c1=O | 7.55
CC(=O)c1nn(-c2ccccc2)cc1C(=O)c1ccc(C)cc1 | 3.72
COc1ccc(OCC(=O)N/N=C(\C)c2ccc(-n3ccnc3)cc2)cc1 | -42.6
CCc1ccc(CNC(=O)c2cc3c(C)nc4ccccc4c3o2)cc1 | -11.5
O=C(NNC(=O)c1ccc(Cl)cc1Cl)c1ccncc1 | 17
O=C(NCc1ccco1)C1CCN(C(=O)c2cc3sccc3n2Cc2ccc(Cl)cc2)CC1 | -64.8
c1ccc(-n2c(Sc3cnccn3)nnc2-c2cccs2)cc1 | -33.3
NC(=O)CC(NC(=O)c1cccc(Br)c1)c1ccc(NCC2CC2)c([N+](=O)[O-])c1 (centres unmarked) | -65.4
O=c1c2ccccc2nc(N2CCCC2)n1-c1ccccc1 | 10.7
COc1ccc(N2CCN(Cc3cc(=O)oc4cc(C)c(Cl)cc34)CC2)cc1 | 8.44
